In PubChem BioAssay (EPA / NIEHS) one finds outcome and AC50 data, which are given here for 35 compounds.

Assay [1] can be described thus: CCTE_Shafer_MEA_acute_spike_number: CCTE's Neural Acute Assay for Total Number of Spikes, Shafer Lab (AID 2284008). Put shortly:
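Rat primary cortical neurons on 48-well MEA plates, DIV 13 or 15, at 37 C. 40 min baseline then 40 min with compound (0.03-40 uM); spikes detected at 8x rms noise, expressed as percent change from baseline.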

Assay [2] is described as follows: CCTE_Shafer_MEA_acute_firing_rate_mean: CCTE's Neural Acute Assay for Mean Firing Rate, Shafer Lab (AID 2284009).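 Further: analyzed for loss of signal so actives lower firing rate relative to DMSO.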 Put shortly: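 Spontaneous spiking of primary rat cortical networks, DIV 13/15, 37 C. Compound 0.03-40 uM, n ≥3 wells; 40 min baseline vs 40 min treated. Endpoint fitted in loss-of-signal direction against DMSO.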
A short description of assay [3]: CCTE_Shafer_MEA_acute_burst_number: CCTE's Neural Acute Assay for Single-Electrode Bursts, Shafer Lab (AID 2284013). Put shortly: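 Burst totals were derived with adaptive spike detection (8x rms threshold) on filtered signals from rat cortical cultures; change relative to pre-treatment baseline after 40-min compound exposure (0.03-40 uM) was fitted in the negative direction against DMSO.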

Assay [4] can be described thus: CCTE_Shafer_MEA_acute_burst_duration_mean: CCTE's Neural Acute Assay for Mean Burst Duration, Shafer Lab (AID 2284014).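 Further: hits are decreases in mean burst duration relative to DMSO controls.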 Summed up: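 Acute exposure of mature rat cortical networks (DIV 13 or 15) grown on microelectrode arrays to 0.03-40 uM compound. Mean burst duration compared with the 40-min pre-dose baseline over a 40-min post-dose recording at 37 C.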
The nature of assay [5]: CCTE_Shafer_MEA_acute_per_burst_spike_number_mean: CCTE's Neural Acute Assay for Average Number of Spikes Per Burst, Shafer Lab (AID 2284015).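 Further: hits are decreases in mean spikes per burst versus baseline.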 Summed up:
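We recorded spontaneous network firing of rat cortical neurons for 40 min before and 40 min during exposure to compound at 0.03-40 uM, at 37 C. Spikes were detected adaptively at 8x rms noise, and the change in average spikes per burst was fitted against DMSO.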

Assay [6] is described as follows: CCTE_Shafer_MEA_acute_interburst_interval_mean: CCTE's Neural Acute Assay for Mean Interburst Interval, Shafer Lab (AID 2284016).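 Further: percent change of mean interburst interval versus each well's own pre-dose baseline; curves fitted for decrease in interburst interval relative to DMSO.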 Put shortly:
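MEA recording of spontaneous network bursting in primary rat cortical cultures; mean interburst interval was compared before and after a 40-min compound exposure (0.03-40 uM) and expressed as percent change, relative to DMSO.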

Assay [7] can be described thus: CCTE_Shafer_MEA_acute_burst_percentage_mean: CCTE's Neural Acute Assay for Percentage of Spikes in a Burst, Shafer Lab (AID 2284017). Summed up: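 Compounds were tested at 0.03-40 uM on primary rat cortical neuron networks grown over microelectrodes, with at least three wells per compound. Spontaneous firing was recorded for 40 min before and 40 min after dosing, and the change in burst percentage was computed per well.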

Assay [8] is described as follows: CCTE_Shafer_MEA_acute_per_network_burst_spike_number_mean: CCTE's Neural Acute Assay for Average Number of Spikes in a Network Burst, Shafer Lab (AID 2284019). Summed up:
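Acute exposure of rat primary cortical networks (DIV 13/15) on MEAs; adaptive spike detection at 8x rms noise, 37 C. Percent change in spikes per network burst after 40 min with compound (0.03-40 uM), negative direction vs DMSO.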

The nature of assay [9]: CCTE_Shafer_MEA_acute_per_network_burst_electrodes_number_mean: CCTE's Neural Acute Assay for Mean Number of Electrodes in a Network Burst, Shafer Lab (AID 2284021).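 Further: curves fitted for decreases only so hits reduce electrodes per burst.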 Put shortly:
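Rat primary cortical neurons on 48-well MEAs, DIV 13 or 15, were treated at 0.03-40 uM. Spikes were detected at 8x rms noise and recorded at 37 C. The mean electrodes per network burst in a 40 min exposure recording was expressed as percent change from a 40 min baseline.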

The nature of assay [10]: CCTE_Shafer_MEA_acute_network_burst_percentage: CCTE's Neural Acute Assay for Percentage of Network Bursts, Shafer Lab (AID 2284022).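 Further: curves fitted for loss so actives lower network burst percentage.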 Put shortly:
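Rat primary cortical neuron networks on 48-well MEA plates, DIV 13 or 15, treated acutely with compound (0.03-40 uM, at least three wells). Percent of spikes within network bursts compared between 40-min recordings before and during exposure at 37 C, expressed as percent change.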

Assay [11] is described as follows: CCTE_Shafer_MEA_acute_cross_correlation_area: CCTE's Neural Acute Assay for Area of Cross Correlation, Shafer Lab (AID 2284024).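 Further: curves fitted for loss of cross-correlation area so actives lower synchrony.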 Summed up:
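Rat primary cortical neurons on 48-well MEA, DIV 13 or 15; compounds 0.03-40 uM. Baseline and post-exposure 40 min recordings at 37 C; percent change in area under pooled inter-electrode cross-correlation near zero lag, relative to DMSO.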

Assay [12] is described as follows: CCTE_Shafer_MEA_acute_cross_correlation_HWHM: CCTE's Neural Acute Assay for Cross Correlation at Half Width at Half Maximum, Shafer Lab (AID 2284026).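 Further: percent change per well from pre-dose baseline in spike cross-correlogram half width; hits are a decrease in cross-correlogram half width relative to DMSO.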 Put shortly:
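Rat primary cortical neurons on 48-well MEA plates; 40-min baseline and 40-min post-exposure recordings at 37 C on DIV 13 or 15, compounds 0.03-40 uM. Spikes detected at 8x rms noise; percent change in cross-correlogram HWHM per well vs baseline.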

The nature of assay [13]: CCTE_Shafer_MEA_acute_synchrony_index: CCTE's Neural Acute Assay for Synchrony, Shafer Lab (AID 2284027).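 Further: network synchrony index of spontaneous spiking in primary rat cortical neurons on MEAs; fitted for loss of signal so actives lower synchrony relative to DMSO.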 Summed up:
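The synchrony index is taken as percent change per well between a 40 min baseline and a 40 min recording with compound (0.03–40 uM), at 37C. Rat cortical cultures on multiwell MEAs at DIV 13 or 15, spike threshold 8× rms noise.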

Assay [14] in a line: CCTE_Harrill_HTTr_Viability_MCF7: CCTE's 6-hour Cell Viability Assessment for the High-Throughput Transcriptomics (HTTr) Platform, in MCF-7 cells cultured in DMEM + 10% fetal bovine serum, Harrill Lab (AID 2284010). Put shortly: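 Propidium iodide exclusion, imaged by high-content analysis, gauged viability after a six-hour exposure across eight concentrations. Cells were MCF-7 grown in DMEM with 10% fetal bovine serum; fits run in both directions against DMSO.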

Assay [15] in a line: CCTE_Harrill_HTTr_CellCount_MCF7: CCTE's Cell Proliferation Assessment for the High-Throughput Transcriptomics (HTTr) Platform, Harrill Lab (AID 2284012; active means hit-call score of the fitted dose curve at least 0.9, where 1 is the maximum;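 further: cells exposed to compound for six hours; intended direction is loss of nuclei count meaning fewer cells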). Put shortly: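 Cell count from high-content imaging of Hoechst-labeled nuclei serves as viability/growth readout. Chemicals were applied to MCF-7 cells in eight concentrations for six hours, with fitting in both directions relative to DMSO.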

Assay [16] can be described thus: CCTE_Harrill_HTTr_Apoptosis_MCF7: CCTE's 6-hour Apoptosis Assessment for the High-Throughput Transcriptomics (HTTr) Platform, in MCF-7 cells cultured in DMEM + 10% fetal bovine serum, Harrill Lab (AID 2284011). Summed up:
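MCF-7 cells in DMEM + 10% FBS exposed 6 h to chemicals over an eight-point dilution series. Caspase-3/7 activation imaged by high-content CellEvent Green staining; fitted bidirectionally versus DMSO.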

Assay [17] deals with Estrogen receptor (Homo sapiens) (UniProt P03372). Briefly: CCTE_Deisenroth_AIME_96WELL_LUC_Active: CCTE's 96-well Estrogen Receptor Transactivation Assay with AIME metabolic competence (ERTA luciferase; metabolism positive), Deisenroth Lab (AID 2284023; active means hit-call score of the fitted dose curve at least 0.9, where 1 is the maximum). Put shortly:
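Metabolism-positive mode: induced rat hepatic S9 in alginate microspheres conditions test solutions (0.002 - 200 uM, 10 points) for 2 hours. VM7Luc4E2 ER luciferase reporter cells then exposed 24 h; positive-direction fit against 17beta-estradiol, n=4 typical.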

Assay [18] shares this target. The assay can be described thus: CCTE_Deisenroth_AIME_96WELL_LUC_Inactive: CCTE's 96-well Estrogen Receptor Transactivation Assay without AIME metabolic competence (ERTA luciferase; metabolism negative), Deisenroth Lab (AID 2284025; active means hit-call score of the fitted dose curve at least 0.9, where 1 is the maximum). Put shortly:
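Metabolism-negative arm: chemicals (0.002–200 uM, 10 points) incubated 2 h with alginate-water microspheres, then medium moved onto VM7Luc4E2 cells for 24 h luciferase read-out. Positive direction vs 17beta-estradiol; n≥4 experiments.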

Molecules are shown by their SMILES. Records with an inconclusive call do not appear. Activity calls are given as the source filed them. How the source made its calls, unless noted: active means hit-call score of the fitted dose curve at least 0.9, where 1 is the maximum; inactive means score below 0.9.

Sequence of Estrogen receptor (Homo sapiens) (P03372 whole entry, looked up): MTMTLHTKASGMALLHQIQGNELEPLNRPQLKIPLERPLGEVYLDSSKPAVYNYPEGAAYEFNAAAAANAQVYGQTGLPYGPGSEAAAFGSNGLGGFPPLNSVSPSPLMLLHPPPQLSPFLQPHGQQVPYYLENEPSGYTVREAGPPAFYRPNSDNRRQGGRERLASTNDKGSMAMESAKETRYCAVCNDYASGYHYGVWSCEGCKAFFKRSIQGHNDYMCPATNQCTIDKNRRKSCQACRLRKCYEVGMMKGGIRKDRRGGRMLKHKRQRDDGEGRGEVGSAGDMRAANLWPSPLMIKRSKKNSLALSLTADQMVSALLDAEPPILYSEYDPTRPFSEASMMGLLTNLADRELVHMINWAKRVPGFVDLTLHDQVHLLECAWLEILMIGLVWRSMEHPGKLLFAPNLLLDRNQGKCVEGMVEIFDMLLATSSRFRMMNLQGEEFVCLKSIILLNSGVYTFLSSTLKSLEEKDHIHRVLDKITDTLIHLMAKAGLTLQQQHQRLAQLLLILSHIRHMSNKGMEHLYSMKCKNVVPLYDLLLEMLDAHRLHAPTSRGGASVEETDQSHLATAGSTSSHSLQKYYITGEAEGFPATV

In the case of `CCCCCCCCCCCCCCCS(=O)(=O)Oc1ccccc1`, the compound was classed as inactive in assay [1], in assay [2], in assay [3], in assay [4], in [5] and in assay [6]. Also, the call in assay [7], in [8], in assay [9], in assay [10], in assay [11] and in [12] was inactive. Moreover, the outcome in assay [13] was inactive.
On to `COCC(C)O` (centres undefined), for which the outcome in [14] and in assay [15] was inactive.
Regarding `C[C@@H]1C[C@H]2[C@@H]3CCC4=CC(=O)C=C[C@]4(C)[C@@]3(F)[C@@H](O)C[C@]2(C)[C@@]1(O)C(=O)COP(=O)(O)O`, the outcome in assay [14] and in assay [15] was inactive.
On to `CCOC(=O)CC(O)(CC(=O)OCC)C(=O)OCC`, for which the outcome in assay [14], in [16] and in assay [15] was inactive.
With `CC(C)(C)c1cccc(C(C)(C)C)c1O`, the result in assay [14] and in [15] was inactive.
On to `O=C(/C=C/c1ccc(O)cc1)CC(=O)/C=C/c1ccc(O)cc1`, for which the result in assay [14] and in [15] was inactive. Moreover, the AC50 (as a rule, the midpoint of the concentration-response curve, whichever way the signal moves) in assay [17] was 31.4 µM (active); in [18] it was 43.2 µM (active).
On to `CC[C@H](C)[C@@H](C(=O)O)n1sc2ccccc2c1=O`, for which the result in assay [14] and in [15] was inactive.
As for `C=C(C)C(=O)OCCC(F)(F)C(F)(F)C(F)(F)C(F)(F)C(F)(F)C(F)(F)F`, the outcome in [14] and in [15] was inactive.
Consider `CCCCC[C@H](O)CC(=O)CCc1ccc(O)c(OC)c1`, for which the outcome in assay [14] and in assay [15] was inactive. For the same compound, the concentration at half-maximal activity (AC50) in assay [17] is 26 µM (active); in assay [18], 24.9 µM (active).
`Cc1cc(C)c(O)c(C)c1`: the outcome in assay [14] and in assay [15] was inactive.
Consider `CC(C)(C)c1ccc(O)c(C(C)(C)C)c1`, for which the result in [14] and in [15] was inactive. Also, the half-maximal activity concentration (AC50) in assay [17] is 26.4 µM (active).
For the compound `COc1cc(CCC(=O)CC(=O)CCc2ccc(O)c(OC)c2)ccc1O`, the result in assay [14], in assay [15] and in assay [18] was inactive.
In the case of `c1ccc2cc3c(ccc4ccccc43)cc2c1`, in [14], the result was inactive. For the same compound, the half-maximal activity concentration (AC50) in assay [17] is 11.8 µM (active); in [18], 5.25 µM (active).
For the compound `CC(O)CO` (centres undefined), the result in assay [14], in assay [16] and in [15] was inactive.
Turning to `COCC(C)OCC(C)O` (centres undefined), the result in [14], in assay [16] and in [15] was inactive.
Consider `CCCCCCCCC(=O)O`, for which the outcome in assay [14] and in [15] was inactive.
On to `COc1ccc([N+](=O)[O-])cc1N`, for which the result in assay [14], in assay [16] and in assay [15] was inactive.
Consider `CCC(C)(C)C1CCC(O)CC1` (centres undefined), for which the outcome in [14], in [16] and in assay [15] was inactive.
`CC(=O)CC(C)(C)O`: the outcome in assay [14], in assay [16] and in assay [15] was inactive.
Consider `CCCCOCCO`, for which the result in assay [14] and in assay [15] was inactive.
With `O=C(OCCOCCOC(=O)c1ccccc1)c1ccccc1`, the result in assay [14], in [16] and in assay [15] was inactive.
In the case of `C#C[C@]1(O)CC[C@H]2[C@@H]3CCC4=CC(=O)CC[C@@H]4[C@H]3CC[C@@]21C`, the result in assay [14], in assay [16] and in [15] was inactive.
For `CCCCCCCCOC(=O)CCCCCCCCC(=O)OCCCCCCCC`, the outcome in [14] and in assay [15] was inactive.
Take `Cc1oc(-c2ccccc2)nc1CCOc1ccc(C[C@H](Nc2ccccc2C(=O)c2ccccc2)C(=O)O)cc1`: the result in assay [14] and in assay [15] was inactive.
Turning to `CC1=C(/C=C/C(C)=C/C=C/C(C)=C/C(=O)O)C(C)(C)CCC1`, the outcome in assay [14] and in assay [15] was inactive.
Take `CCCCCCC(=O)O`: the outcome in assay [14] and in [15] was inactive.
Regarding `c1ccc2c(c1)Cc1ccccc1-2`, the outcome in assay [14], in assay [16], in assay [15] and in assay [17] was inactive.
On to `COC(=O)CCCCC(=O)OC`, for which the result in [14] and in assay [15] was inactive.
For the compound `c1ccc2c(c1)ccc1ccccc12`, the outcome in [14], in assay [16] and in [17] was inactive. In addition, in assay [18], the concentration at half-maximal activity (AC50) was 133 µM (active).
Take `OC1CCCCC1`: the outcome in [14] and in [15] was inactive.
On to `CCCCC(CC)COC(=O)CCCCC(=O)OCc1ccccc1` (centres undefined), for which the result in [14] and in assay [15] was inactive.
Turning to `ClC1=C(Cl)C(Cl)(Cl)C(Cl)=C1Cl`, the result in assay [14], in [16] and in assay [15] was inactive.
Turning to `CCN(CC)CCNc1ccc(CNC=O)c2sc3ccc(OC)cc3c(=O)c12`, the outcome in [14], in [16] and in assay [15] was inactive.
Consider `OCCC(F)(F)C(F)(F)C(F)(F)C(F)(F)C(F)(F)C(F)(F)F`, for which the outcome in assay [14] and in assay [15] was inactive.
As for `CCCCC(CC)COC(=O)CCCCC(=O)OCC(CC)CCCC` (centres undefined), the outcome in assay [14], in assay [15], in assay [17] and in [18] was inactive.
